About 3,600 (1.2%) of roughly 300,000 compounds were called active. This is one part of a sample in which actives are shown more often than they occur. No stated cut-off is given here; in the data, active means activation above about 30% (passing the limit was not always enough); inconclusive means no clear call, values can overlap the other calls.
Assay: activation of beta-catenin signaling reporter – cell-based, plate reader, single point, primary screen (AID 743398);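 further: 0% = neutral control wells and 100% = positive control wells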
Settings: Wnt/beta-catenin reporter cell assay, activator, at 9.35 µM, stronger effect = higher value

activation, inactive:
CCCOc1ccc(F)cc1-c1cc(C(=O)Nc2ccc(F)c(Cl)c2)[nH]n1 -0.991%, COc1ccc2oc(N)nc2c1 2.19%, COc1ccccc1N1CCN(/N=C\C(Br)=C\c2ccccc2)CC1 7.85%, CN1CCCc2nc(-c3ccccc3)ccc21 28.7%, Fc1cccc(Cc2c(-c3cccc(Cl)c3)nc3ccc(Br)cn23)c1 16.8%, Cc1cccc(N2O[C@H]3C=CC2CCCC3)n1 -7.04%, CC1CCCC(C)N1C(=O)COC(=O)c1ccccc1C(=O)c1ccccc1 (configuration not stated) -3.33%, Cc1ccc(S(=O)(=O)NCCC(=O)Nc2cccc(S(N)(=O)=O)c2)cc1C -1.96%, N#CCCN(C(=S)Nc1ccc(Cl)c(Cl)c1)C1CCCCC1 -1.58%, CCCc1cc(=O)n2[nH]c(C)c(-c3ccc(Cl)cc3)c2n1 -2.59%, COc1cc(/C=C2/C(=O)ON=C2C)ccc1OCc1cccc(F)c1 13.4%, COC(=O)[C@]12CCCCC=C1N(Cc1ccc(Cl)cc1Cl)C(=O)[C@H](CC(=O)NCc1cccc3ccccc13)C2 -3.47%, Cc1ccc(C(O)c2ncc(-c3ccccc3F)[nH]2)cc1F (configuration not stated) -2%, Nc1[nH]c(C(=O)c2ccc(Br)cc2)c(-c2ccc3c(c2)OCO3)c1C(=O)NCCc1c[nH]c2ccccc12 0.212%, COc1ccc(-c2[nH]ncc2CN(C)Cc2cccnc2)c(F)c1 8.31%, CC(=O)c1ccc(-c2cnc3c(NC=O)cc(-c4cccc(NS(C)(=O)=O)c4)cn23)cc1 1.57%, CCOC(=O)[C@H]1Nc2ccc(Cl)cc2[C@@H]2[C@H]1C1CC(c3ccccc31)N2C(=O)OCc1ccccc1 (some centres not stated) -1.09%, Cc1cc(Cl)ccc1C(=O)C1CCCN(C(=O)c2ccc3c(c2)OCO3)C1 (configuration not stated) -2.01%, O=C(Cc1ccc([N+](=O)[O-])cc1)NCCS(=O)(=O)N1CCN(c2ccccc2)CC1 -2.6%, CC12CCC(=O)C=C1CCC1C2C(O)CC2(C)C1CCC2(O)C(O)CO (configuration not stated) 3.61%, O=C(NNC(=O)c1cc2c(s1)CCCC2)c1ccccc1 27.6%, CCc1nc2c(OCc3ccccc3)cccn2c1N(C)C(=O)c1ccco1 -1.39%, Cc1ccc(S(=O)(=O)N2[C@@H](Cc3ccccc3)CO[C@H]2CC(=O)OCc2ccccc2)cc1 -1.94%, O=C(Nc1ncccc1O)c1ccc(C(=O)c2ccccc2)cc1 21.2%, COc1cccc(CC(=O)N2CCN(C(=O)C(=O)c3cccc(C(F)(F)F)c3)CC2)c1 -3.95%, C[C@@H]1Cn2cnc(C(=O)Nc3ccc(CNC(=O)OC(C)(C)C)cc3)c2C(=O)N1 -0.752%, Cc1nonc1NC(=O)CSc1nc2ccccc2cc1C#N 24.4%, O=CNc1cc(-c2ccc(C(=O)N3CCOCC3)cc2)cn2c(-c3ccc(F)cc3)cnc12 -3.58%, CC(=NNC(N)=O)c1ccc(Cl)c(-n2cccc2)c1 -7.68%, Oc1c(CN2CCCC2)cc(COCc2ccccc2)c2cccnc12 2.52%, O=C(Nc1ccc2c(c1)OCCO2)C1CCCC1 -15.2%, Cc1cccc(Nc2nc(-c3ccccc3)cs2)n1 19.7%, O=S1(=O)c2ccc(Br)cc2-n2nncc2CN1Cc1cccc(Cl)c1 -0.853%, Cc1ccc(Cc2nc(-c3cccc(C)c3)no2)cc1 16.6%, CCc1nc2c(OCCOc3ccccc3)cccn2c1N(C)C(=O)c1cccs1 -2.69%, Cc1cccc(-c2nc3ccc(C(=O)NCCN4CCN(C)CC4)cc3nc2-c2cccc(C)c2)c1 2.48%, CCOC(=O)[C@]12CCC=C1N(Cc1ccco1)C(=O)[C@H](CC(=O)NCc1cccc(C(F)(F)F)c1)C2 -1.73%, CCCCOCC1CN(CCCC)S(=O)(=O)c2c(Oc3ccc(F)cc3)cccc2O1 (configuration not stated) -5.54%, CC(NC(=O)Nc1ccc2c(c1)OCO2)c1ccncc1 (configuration not stated) 9.83%, O=C(c1cc(COc2cccc(C(F)(F)F)c2)on1)N1CCSCC1 1.55%, CC1CCCCC1NC(=O)Cn1c(=O)cnc2ccccc21 (configuration not stated) -3.58%, CCOC(=O)c1cc(-c2sc(NC(=O)c3ccccc3)nc2C)n(-c2ccc(Br)cc2)n1 -1.56%, O=C(NCCOc1ccccc1)c1ccccc1F 2.79%, O=C(c1ccccc1)N1N=C(c2ccccc2O)CC1c1ccc(Br)cc1 (configuration not stated) -1.76%, Nc1nc2c(ncn2[C@@H]2O[C@H](C(=O)N[C@H](Cc3ccccc3)C(=O)NCC3CCCCC3)[C@@H](O)[C@H]2O)c(=O)[nH]1 -6.28%, COC(=O)[C@]12C[C@H](CC(=O)NCCCCc3ccccc3)C(=O)N(Cc3ccc4c(c3)OCO4)C1=C[C@H](C(C)(C)C)O[C@@H]2C -8.78%, CCCn1c(CCNc2nc(-c3ccc(OC)cc3)cs2)nc2ccccc21 1.69%, NC(=O)CSc1nnc(NC(=O)c2ccc(Br)o2)s1 3.36%, O=C(/C=C/c1ccc(F)cc1)NCCNC(=O)/C=C/c1ccc(F)cc1 -1.4%, Cn1cccc1C(=O)OCC(=O)NCCc1ccccc1 15.6%, COC(=O)[C@H]1C[C@H](OC(=O)NCc2ccccc2)[C@@]2(O)CN(S(=O)(=O)c3ccc(C)cc3)CC2[C@H]1C(=O)OC (some centres not stated) 0.0463%, Cc1ccc(F)c(S(=O)(=O)NC(=O)C2(C)CCN2C(=O)c2ccco2)c1 (configuration not stated) -0.487%, NS(=O)(=O)c1cccc(NC(=O)CN2CCCc3ccccc32)c1 -1.12%, O=C(c1ccco1)N1CCN(C(=O)c2cc(-c3ccccc3F)no2)CC1 1.22%, Cc1ccc(S(=O)(=O)N(CCc2ccccc2)c2ccc3c(c2)C2CC3CCN2C(=O)OCc2ccccc2)cc1 (configuration not stated) -4.45%, COc1cccc(-c2cnc3c(NC(C)=O)cc(-c4cc(F)ccc4OC)cn23)c1 -0.939%, O=C(NCCOc1ccccc1)N1[C@H]2CC[C@@H]1C=C(c1ccc(F)cc1OCc1ccccc1)C2 -5.01%, COc1ccc(OC)c(-c2csc(-c3cccs3)n2)c1 3.92%, Cc1nc(NC(=O)C23CCC(C)(C(=O)O2)C3(C)C)sc1C (configuration not stated) -2.53%, Cc1cccc(CNC(=O)c2sc(=O)n(Cc3ccccc3C)c2C)c1 -2.16%, O=C1Nc2ccccc2-n2nnnc2C1N1CCN(c2cccc(C(F)(F)F)n2)CC1 (configuration not stated) -4.31%, CCOC(=O)CNC(=O)N(C)[C@H]1C[C@H]2c3[nH]c4c(-c5ccc6c(c5)OCO6)cccc4c3CCN2C(=O)[C@H]1[C@H](C)O -4.82%, O=C(O)/C=C/C(=O)Nc1ccc(F)cc1F -1.57%, Cc1c(C(=O)NCc2ccc(C#N)cc2)sc(=O)n1Cc1ccc(C(=O)N(C)C)cc1 -0.79%, CCc1cccc(CC)c1N1C(=O)CC(Sc2ccccc2N)C1=O (configuration not stated) 2.41%, O=S(=O)(NCc1ccccn1)c1ccc(Br)s1 -6.83%, CCOC(=O)[C@]12CCCC=C1N(Cc1cccc3ccccc13)C(=O)[C@H](CC(=O)NCC13CC4CC(CC(C4)C1)C3)C2 -3.35%, CCOc1cccc(/C=C/c2ccc3ccccc3n2)c1OC(C)=O 7.85%, Cc1cnc(NC(=O)c2ccc(Cl)nc2)s1 29%, CCC(CC)C(C(=O)NC1CCCC1)N1CCN(c2cc(C)nc3ccccc23)CC1 (configuration not stated) -1.19%, c1ccc(CNCc2ccc(CNCc3ccccc3)cc2)cc1 0.235%, O=C1Nc2ccccc2C1=NN=Cc1ccco1 0.126%, Cc1cc(C)c[n+](-c2nc3ccccc3nc2[N-]S(=O)(=O)c2cccs2)c1 -2.64%, COCc1[nH]nc2c1C(c1ccccc1)N(c1ccccc1)C2=O (configuration not stated) -1.18%, COc1ccc(OC)c(NC(=O)C2CCCN2S(=O)(=O)c2ccc3c(c2)CC(C)N3C(C)=O)c1 (configuration not stated) -5.88%, CCc1nc(SCC(=O)NNC(=O)c2ccc(C)cc2)c2ccccc2n1 -1.15%, COc1cccc(CNc2nc3cc(-c4csc5ccccc45)sc3c(=O)n2C)c1 -2.71%, CNS(=O)(=O)c1ccc(NC(=O)Nc2ccc3c(c2)OCO3)cc1 26.8%, Cc1ccccc1S(=O)(=O)N1[C@@H](c2cccc(Cl)c2)C(C(=O)OC(C)(C)C)=CC[C@H]1c1ccc(Cl)cc1 -9.66%, CCC(C)N(C(=O)CSc1ncnc2c1cnn2-c1ccccc1)C1CCS(=O)(=O)C1 (configuration not stated) 0.0855%, Cc1ccc(-c2cn(S(=O)(=O)c3cccc([N+](=O)[O-])c3)nc2N)cc1 -0.55%, Cc1cc(CO)nn1-c1ccc([N+](=O)[O-])cc1 3.25%

activation, active:
O=C(Nc1ccc(F)cc1)c1cc2c(s1)CCCC2 53%, Cc1cc(/C=C2/SC(=O)N(CC(=O)OC(C)C)C2=O)c(C)n1C 32.5%, O=C(Nc1ccc2c(c1)OCCO2)C1CCCN(c2ncccn2)C1 (configuration not stated) 45.5%, O=C(Cc1nc2ccccc2[nH]c1=O)c1ccc(Cl)cc1 52.5%, O=C(CSC(=S)N1CCCCC1)c1c(F)cccc1F 58.4%, COc1ccc(C2C(C#N)=C(N)N(c3ncn[nH]3)C3=C2C(=O)CCC3)cc1 (configuration not stated) 43.2%, COc1cc(/C=N/Nc2nc3ccccc3s2)ccc1O 76.9%, O=C(Nc1nnc(-c2ccccc2F)s1)c1ccccc1F 32.6%, O=C(NCCCn1ccnc1)c1cc(-c2ccccc2)on1 113%, O=C(NCCC1=CCCCC1)c1ccc(-n2cncn2)cc1 36.7%, Cc1ccc(-n2c(C)cc(/C=C(\C#N)C(=O)NCC3CCCO3)c2C)cc1 (configuration not stated) 38.2%, COc1cc(/C=C2/C(=O)ON=C2C)ccc1OCc1ccccc1F 48.1%, O=[N+]([O-])c1cccc(C=NN=Cc2ccccc2O)c1 68%, O=c1oc2ccccc2cc1-c1csc(Nc2ccc(O)cc2)n1 48%, Cc1ccc(-n2cc3ccc([N+](=O)[O-])cc3n2)cc1 44.6%, CCOC(=O)N1CCC(Nc2c(NCCCN3CCN(c4ccc(OC)cc4)CC3)c(=O)c2=O)CC1 33.6%, COC(=O)[C@H](CC(C)C)NC(=O)N1CCCCC1C (some centres not stated) 39.6%, Cc1cc(C)c(C#N)c(SCC(=O)Nc2ccccc2)n1 39.1%, O=C(NCCc1c[nH]c2ccccc12)c1cc2ccccc2oc1=O 40.4%, Cc1ccc(-n2ncc3c(Nc4cccc(C(=O)O)c4)ncnc32)cc1 42.2%

Source: PubChem BioAssay AID743398 (Broad Institute, 2014)
